{"source": "PubChem BioAssay AID1494156", "about": "(National Center for Advancing Translational Sciences (NCATS), 2020)", "note": "Records with an inconclusive call do not appear. Active and inactive are the calls of the source. Calls follow the shape of the full dose curve."}
{"test": "VSV-G qHTS counterscreen for inhibitors of MERS-S pseudo-typed particle cell entry", "conditions": "VSV-G pseudotyped particle cell entry, luciferase counterscreen; series mostly up to 57.1 µM; activity, negative = inhibition: at the top concentration"}
{"compound": "Cc1cc(-n2c(=O)[nH]c(=O)n(C)c2=O)ccc1Oc1ccc(S(=O)(=O)C(F)(F)F)cc1", "Potency": "9.61 µM (active)"}
{"compound": "CC[C@@H]([C@H](C)O)n1ncn(-c2ccc(N3CCN(c4ccc(OC[C@@H]5CO[C@@](Cn6cncn6)(c6ccc(F)cc6F)C5)cc4)CC3)cc2)c1=O", "Potency": "6.81 µM (active)"}
{"compound": "CCn1cc(C(=O)O)c(=O)c2cc(F)c(N3CCNC(C)C3)c(F)c21", "note": "(stereo unspecified)", "activity, negative = inhibition": "0.566% (inactive)"}
{"compound": "N#CC(c1ccc(Cl)cc1)c1c(Cl)cc(-n2ncc(=O)[nH]c2=O)cc1Cl", "note": "(stereo unspecified)", "Potency": "3.83 µM (active)"}
{"compound": "CCCCN=C(N)N=C(N)N", "activity, negative = inhibition": "0.705% (inactive)"}
{"compound": "COC(=O)C1=C(C)NC(C)=C(C(=O)OCC(C)C)C1c1ccccc1[N+](=O)[O-]", "note": "(stereo unspecified)", "Potency": "17.1 µM (active)"}
{"compound": "CC(=O)OCC1=C(C(=O)O)N2C(=O)[C@@H](NC(=O)Cc3cccs3)[C@H]2SC1", "activity, negative = inhibition": "-2.27% (inactive)"}
{"compound": "C[C@@H](c1nc(-c2ccc(C#N)cc2)cs1)[C@](O)(Cn1cncn1)c1cc(F)ccc1F", "Potency": "2.15 µM (active)"}
{"compound": "CC(C)(C)c1ccc(C(=O)CCCN2CCC(OC(c3ccccc3)c3ccccc3)CC2)cc1", "Potency": "8.57 µM (active)"}
{"compound": "CCCCCCCCCCCCOCCOCCOCCOCCOCCOCCOCCOCCOCCO", "Potency": "5.41 µM (active)"}
{"compound": "CN(C/C=C/c1ccccc1)Cc1cccc2ccccc12", "activity, negative = inhibition": "-16.4% (inactive)"}
